Inconclusive results are not listed. Entries that show only a call come without a potency. A number with no mark means an inactive call. Calls of active or inactive are those of the source. Unless noted, calls follow the shape of the full dose curve.
How the values were obtained:
[1] = qHTS assay to identify small molecule agonists of the vitamin D receptor (VDR) signaling pathway - cell viability counter screen (AID 743224; active = well fitted curve in the direction sought with a large enough effect in the repeat runs; an effect the other way counts as inactive or inconclusive; also: nearly all actives have a fitted effect of over 50% in size; also: potency is read from the fitted curve at half-maximal effect)
Method in brief: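 Viability is measured in the same wells as the VDR-bla reporter assay: after 16 h compound treatment and 2 h substrate loading, CellTiter-Glo is added and luminescence read 30 min later.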

[2] = qHTS assay to identify small molecule antagonists of the vitamin D receptor (VDR) signaling pathway - cell viability counter screen (AID 743225; active = well fitted curve in the direction sought with a large enough effect in the repeat runs; an effect the other way counts as inactive or inconclusive; also: nearly all actives have a fitted effect of over 50% in size)
Method in brief: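 Read-out: CellTiter-Glo luminescence measured 30 min after reagent addition at room temperature. Cells were VDR-bla HEK 293T exposed 16 h at 37C, 5% CO2, to compound with 3 nM final calcitriol agonist.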

[3] = qHTS assay to identify small molecule agonists of the NFkB signaling pathway (AID 1159509; active = well fitted curve in the direction sought with a large enough effect in the signal ratio in the repeat runs, not every such curve was filed as active; the % refers to the signal ratio; also: series mostly up to about 61 µM)
Method in brief: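 ME-180 NFkB-bla, 2,000 cells/well, overnight plating; cpd pinned in DMSO, 5 h 37 C; B/G FRET substrate 1.5 h RT; ex 405, em 460/530 nm.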

[4] = qHTS assay to identify small molecule agonists of the NFkB signaling pathway - cell viability counter screen (AID 1159515); also: series mostly up to about 61 µM; nearly all actives have a fitted effect of over 55% in size
Method in brief: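 Multiplexed viability readout: after the 5 hr compound exposure and 1.5 hr FRET substrate step, CellTiter-Glo reagent went into the same NFkB-bla ME-180 wells; ATP luminescence was measured after 30 min at room temperature.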

[5] = qHTS assay to identify small molecule agonists of the endoplasmic reticulum stress response signaling pathway (AID 1159516; active = well fitted activation curve with a large enough effect in the signal ratio in the repeat runs, not every such curve was filed as active; the % refers to the signal ratio)
Method in brief: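 Tox21 10K library screened in quantitative HTS format on ESRE-bla HeLa cells, a beta-lactamase reporter under ER stress response element control; 5 hr treatment, FRET read.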

[6] = qHTS assay to identify small molecule agonists of the endoplasmic reticulum stress response signaling pathway - cell viability counter screen (AID 1159517); also: series mostly up to about 61 µM; nearly all actives have a fitted effect of over 50% in size
Method in brief: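 ESRE-bla HeLa cells, 1,500 per well, seeded overnight then treated with compounds for 5 hr at 37 C. After the beta-lactamase read, viability in the same wells is measured by CellTiter-Glo luminescence after 30 min at room temperature.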

[7] = qHTS assay to identify small molecule antagonists of the retinoid-related orphan receptor gamma (ROR-gamma) signaling pathway - cell viability counter screen (AID 1159520; active = well fitted curve in the direction sought with a large enough effect in the repeat runs; an effect the other way counts as inactive or inconclusive; also: nearly all actives have a fitted effect of over 50% in size)
Method in brief: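 Tet-on ROR gamma CHO cells were given compounds for 2 hr, then doxycycline hyclate at 1 uM final, and incubated 16 hr at 37 C. Viability was measured as ATP content by CellTiter-Glo luminescence.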

[8] = target: Nuclear receptor ROR-gamma (Homo sapiens) (UniProt P51449); experiment: qHTS assay to identify small molecule antagonists of the retinoid-related orphan receptor gamma (ROR-gamma) signaling pathway (AID 1159521; active = well fitted curve in the direction sought with a large enough effect in the repeat runs; an effect the other way counts as inactive or inconclusive)
Method in brief: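 CHO Tet-on RORγ, RORE-luc reporter. Cpd 2 h pre-incubation, then dox hyclate 1 uM final, 16 h, 37 C/5% CO2. ONE-Glo luminescence; decrease = antagonist.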

[9] = qHTS assay to identify small molecule agonists of the AP-1 signaling pathway - cell viability counter screen (AID 1159525); also: nearly all actives have a fitted effect of over 55% in size
Method in brief: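 AP-1-bla ME-180 cells in Opti-MEM with 0.5% dialyzed FBS, compound exposure 5 h at 37 C in 15-point titration. Viability read in the same wells as ATP content by CellTiter-Glo luminescence, normalised to tetra-n-octylammonium bromide and DMSO controls.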

[10] = qHTS assay to identify small molecule agonists of the AP-1 signaling pathway (AID 1159526)

SMILES | Potency [1] | outcome [2] | outcome [3] | outcome [4] | outcome [5] | Potency [6] | outcome [7] | outcome [8] | outcome [9] | outcome [10] | activity, negative = cytotoxicity [7] | activity change, negative = inhibition [8] | viability change, negative = cytotoxic [9] | activation [10]
CN=C(NC#N)Nc1ccc(C2=NNC(=O)CC2C)cc1 (centres undefined) | inactive | inactive | inactive | inactive | inactive | inactive | inactive | inactive | inactive | inactive | – | – | – | –
On1nnc2ccccc21 | inactive | inactive | inactive | inactive | inactive | inactive | inactive | inactive | inactive | inactive | – | – | – | –
O=C(CCNNC(=O)c1ccncc1)NCc1ccccc1 | inactive | inactive | inactive | inactive | inactive | inactive | inactive | inactive | inactive | inactive | – | – | – | –
C=C(C)C(=O)OCc1ccccc1 | inactive | inactive | inactive | inactive | inactive | inactive | inactive | inactive | inactive | inactive | – | – | – | –
CCNC(=O)C1CC(C)CCC1C(C)C (centres undefined) | inactive | inactive | inactive | inactive | inactive | inactive | inactive | inactive | inactive | inactive | – | – | – | –
O=C(NCCN1CCOCC1)c1ccc(Cl)cc1 | inactive | inactive | inactive | inactive | inactive | inactive | inactive | inactive | inactive | inactive | – | – | – | –
O=C(CS(=O)Cc1ccco1)NC/C=C\COc1cc(CN2CCCCC2)ccn1 (centres undefined) | inactive | inactive | inactive | inactive | inactive | inactive | inactive | inactive | inactive | inactive | – | – | – | –
CC(=O)c1ccc2c(c1)Cc1ccccc1-2 | inactive | inactive | inactive | inactive | inactive | inactive | inactive | inactive | inactive | inactive | – | – | – | –
C[C@H](CCC(=O)O)[C@H]1CC[C@H]2[C@@H]3C(=O)C[C@@H]4CC(=O)CC[C@]4(C)[C@H]3CC(=O)[C@]12C | inactive | inactive | inactive | inactive | inactive | inactive | inactive | inactive | inactive | inactive | – | – | – | –
CCOC(=O)[C@H](CCc1ccccc1)N[C@@H](C)C(=O)N1C(=O)N(C)C[C@H]1C(=O)O | inactive | inactive | inactive | inactive | inactive | inactive | inactive | inactive | inactive | inactive | – | – | – | –
COP(=O)(OC)OC(c1ccc(Cl)cc1)P(=O)(OC)OC (centres undefined) | inactive | inactive | inactive | inactive | inactive | inactive | inactive | inactive | inactive | inactive | – | – | – | –
O=S(=O)(O)c1cc(O)c2ccc(Nc3ccccc3)cc2c1 | inactive | inactive | inactive | inactive | inactive | inactive | inactive | inactive | inactive | inactive | – | – | – | –
CC(=O)N[C@@H](CCC(=O)O)C(=O)O | inactive | inactive | inactive | inactive | inactive | inactive | inactive | inactive | inactive | inactive | – | – | – | –
COCCOCCOCCOCCOCCO | inactive | inactive | inactive | inactive | inactive | inactive | inactive | inactive | inactive | inactive | – | – | – | –
CCCCCCN | inactive | inactive | inactive | inactive | inactive | inactive | inactive | inactive | inactive | inactive | – | – | – | –
CCOC(=O)CC(=O)c1ccccc1 | inactive | inactive | inactive | inactive | inactive | inactive | inactive | inactive | inactive | inactive | – | – | – | –
O=C1O[C@@H]2[C@@H](O)[C@H](O)O[C@@H]2[C@H]1O | inactive | inactive | inactive | inactive | inactive | inactive | inactive | inactive | inactive | inactive | – | – | – | –
CC(C)N(c1ccccc1)C(C)C | inactive | inactive | inactive | inactive | inactive | inactive | inactive | inactive | inactive | inactive | – | – | – | –

SMILES | Potency [1] | outcome [2] | outcome [3] | outcome [4] | outcome [5] | Potency [6] | outcome [7] | outcome [8] | outcome [9] | outcome [10] | activity, negative = cytotoxicity [7] | activity change, negative = inhibition [8] | viability change, negative = cytotoxic [9] | activation [10]
CC(N)C(=O)OC(C)(C)Cc1ccc(Cl)cc1 (centres undefined) | inactive | inactive | inactive | inactive | inactive | inactive | inactive | inactive | inactive | inactive | – | – | – | –
O=S(=O)(O)c1ccc2cc(O)c(S(=O)(=O)O)cc2c1 | inactive | inactive | inactive | inactive | inactive | inactive | inactive | inactive | inactive | inactive | – | – | – | –
O=C(O)c1cc(Br)c(O)c(Br)c1 | inactive | inactive | inactive | inactive | inactive | inactive | inactive | inactive | inactive | inactive | – | – | – | –
CCCCCCCCCCl | inactive | inactive | inactive | inactive | inactive | inactive | inactive | inactive | inactive | inactive | – | – | – | –
CCCOC(=O)C(C)O (centres undefined) | 56.1 µM (active) | inactive | inactive | inactive | inactive | inactive | inactive | inactive | inactive | inactive | – | – | – | –
CCn1ccc(NS(=O)(=O)c2ccc(N)cc2)nc1=O | inactive | inactive | inactive | inactive | inactive | inactive | inactive | inactive | inactive | inactive | – | – | – | –
CCCCCCCC/C=C\CCCCCCCC(=O)OCCCC | inactive | inactive | inactive | inactive | inactive | inactive | – | – | – | – | -6.58% [at 19 µM] | 12% [at 19 µM] | -3.05% [at 15.8 µM] | -1.59% [at 15.8 µM]
BrCCCCCBr | inactive | inactive | inactive | inactive | inactive | inactive | inactive | inactive | inactive | inactive | – | – | – | –
C=COCCOCCOCCOC=C | inactive | inactive | inactive | inactive | inactive | inactive | inactive | inactive | inactive | inactive | – | – | – | –
Cc1cccc2nccnc12 | inactive | inactive | inactive | inactive | inactive | inactive | inactive | inactive | inactive | inactive | – | – | – | –
CCCCCCCCC1CCC(=O)O1 (centres undefined) | inactive | inactive | inactive | inactive | inactive | inactive | inactive | – | inactive | inactive | – | – | – | –
Cc1ccc(C=O)cc1C | inactive | inactive | inactive | inactive | inactive | inactive | inactive | inactive | inactive | inactive | – | – | – | –
NCCS | inactive | inactive | inactive | inactive | inactive | inactive | inactive | – | inactive | inactive | – | – | – | –
CCCC/C=C/C=C\C=O | – | inactive | inactive | inactive | inactive | inactive | inactive | inactive | inactive | inactive | – | – | – | –
COC(=O)[C@@H]1[C@H]2C[C@H]3c4[nH]c5ccccc5c4CCN3C[C@@H]2CC[C@@H]1O | – | inactive | inactive | inactive | inactive | inactive | inactive | inactive | inactive | inactive | – | – | – | –
C=Cc1ccccn1 | – | inactive | inactive | inactive | inactive | inactive | inactive | inactive | inactive | inactive | – | – | – | –
O=P(O)(O)OP(=O)(O)O | – | inactive | inactive | inactive | inactive | inactive | inactive | inactive | inactive | inactive | – | – | – | –

— PubChem BioAssay (Tox21)
